Data from PubChem BioAssay (NCATS).
Values without a mark were called inactive. Records with an inconclusive call do not appear. Calls of active or inactive are those of the source. Unless noted, calls come from the whole dose curve; as a rule, active = well fitted curve in either direction with a large enough effect (not every such curve was filed as active); inconclusive = small, poorly fitted or top-dose-only effect, or another doubt; inactive = flat fitted curve, though single readings scatter. Residues, ends and D or L forms follow the SMILES beside them.

Tests used:
[1] = target: Lysosomal acid glucosylceramidase (Homo sapiens) (UniProt P04062); assay: Glucocerebrosidase-p2 (AID 348; in the data active = potency below about 10 µM; note: potency is the fitted concentration of half-maximal effect); settings: purified GBA, blue fluorogenic substrate, 40 min
Procedure, shortened: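 Normal human glucocerebrosidase (0.2 nM) with blue fluorogenic substrate (80 uM final) in citrate/phosphate pH 5.9 with 10mM sodium taurocholate, 0.01% tween-20; 40 min RT, NaOH/glycine stop; fluorescence Ex 365/Em 440; AC50 from a titration from 0.6 nM upwards.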

[2] = AP1 Signaling Pathway (AID 357); settings: ME-180 AP-1-bla reporter, EGF-induced, beta-lactamase ratio, 5 h; at 7.69 µM (top of the series) unless noted; note: % is set by controls: 0 for no effect and ±100 for the full control effect
Procedure, shortened: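 AP-1-bla ME-180 cells with beta-lactamase reporter under AP-1 response element, stimulated with EC50 EGF; compounds titrated, 5 hours at 37 degrees Celsius. CCF4 read at 460/530 nm ratio; positive and negative modulators judged by AC50.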

[3] = target: Cytochrome P450 1A2 (Homo sapiens) (UniProt P05177); assay: p450-cyp1a2 (AID 410; calls by dose curve; note: potency is the fitted concentration of half-maximal effect;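 for activity change, negative = inhibition: -100% = full effect of reference inhibitor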); settings: recombinant CYP1A2, luciferin-ME demethylation, luminescence; series mostly up to 11.4 µM
Procedure, shortened: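 O-Demethylation of luciferin 6' methyl ether by human CYP1A2 is monitored as luciferase luminescence. Substrate sits at Km (100uM); enzyme is 20nM. Values are scaled to 57 uM furafylline as maximal inhibition.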

[4] = NFAT Signaling Pathway (AID 444); settings: Jurkat NFAT-bla M1, carbachol, beta-lactamase ratio, 5 h; at 7.69 µM (top of the series) unless noted;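 note: carbachol stimulus at about its EC50 of 1 µM final; % is set by controls: 0 for no effect and ±100 for the full control effect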
Procedure, shortened: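 Read-out: CCF4 FRET ratio (460 nm/530 nm) after 1 h RT dye loading, used for %activity and AC50 from titration series. Cells: Jurkat NFAT-β-lactamase/M1 line, treated with compound plus 1 uM carbachol for 5 h, 37 °C.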

[5] = Stat Signaling Pathway (AID 446); settings: ME-180 (cervical carcinoma) SIE beta-lactamase reporter, IL-6 stimulated, 5 h; at 7.69 µM (top of the series) unless noted;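 note: ME-180 cervical cancer cells given 40 pM IL-6 alongside compound; SIE-controlled beta-lactamase reporter measured as 460/530 nm FRET emission ratio; % is set by controls: 0 for no effect and ±100 for the full control effect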
Procedure, shortened: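 Overnight-plated ME-180 cells bearing a STAT Inducible Element beta-lactamase reporter; 5 h co-exposure to compound and 40 pM IL-6; values normalized to 300 pM IL-6 and 125 nM JAK inhibitor controls.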

[6] = target: Glucocorticoid receptor (Homo sapiens) (UniProt P04150); assay: GR-GFP Redistribution (AID 450;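 active = compounds whose dose series gives a full or clear partial fitted curve of increased nuclear translocation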; note: potency is the fitted concentration of half-maximal effect); settings: U2OS GR-GFP nuclear translocation, laser cytometry, 2 h
[7] = target: Glucocorticoid receptor (Homo sapiens) (UniProt P04150); assay: GR-EFC Redistribution (AID 451; calls by dose curve; note: potency is the fitted concentration of half-maximal effect); settings: CHO-K1 GR-EFC translocation, beta-gal luminescence, 2 h
Procedure, shortened: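 Translocation of GR-ED fusion to nuclear EA restores b-gal, read by luminescence after 1 h room-temperature detection. Engineered CHO-K1 biosensor cells, 1,000/well, exposed 2 h at 37 C to titrations up to 46 uM final.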

[8] = target: Mitogen-activated protein kinase 10 (Mus musculus) (UniProt Q61831); assay: JNK3 AlphaScreen Assay (AID 530); settings: JNK3 lysate, c-Jun phosphorylation; series mostly up to 11.4 µM;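 note: kinase came from lysate of stimulated human HepG2 cells; signal reports phosphorylation of biotinylated GST-cJun 1-79 at Ser73 with 10 µM ATP; % is set by controls: 0 for no effect and ±100 for the full control effect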
Procedure, shortened: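 qHTS titrations with 15 min compound pre-incubation before adding ATP (10 uM final). Read-out: AlphaScreen of Ser73-phosphorylated biotin-GST-cJun using HepG2 lysate JNK3 activated by IL-1β and TNFα.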

[9] = target: 3',5'-cyclic-AMP phosphodiesterase 4B (Homo sapiens) (UniProt Q07343); assay: qHTS Assay for Inhibitors of PDE-IV (AID 607; active = well fitted activation curve with a large enough effect in the main read-out, with a control signal flat, not every such curve was filed as active; note: % of control where 0% means no effect); settings: HEK293 ACTOne CNG channel cells, membrane potential fluorescence; series mostly up to 22.9 µM
Procedure, shortened: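 Live HEK293 cells with a modified cyclic nucleotide-gated (CNG) channel report intracellular cAMP via membrane-potential dye fluorescence (ex 535/em 590 nm). Endogenous PDE-IV was targeted. Compounds were tested at up to 22.9 uM final; RO 20-1724 100 uM served as control.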

Cytochrome P450 1A2 (Homo sapiens), sequence (P05177 whole entry, looked up): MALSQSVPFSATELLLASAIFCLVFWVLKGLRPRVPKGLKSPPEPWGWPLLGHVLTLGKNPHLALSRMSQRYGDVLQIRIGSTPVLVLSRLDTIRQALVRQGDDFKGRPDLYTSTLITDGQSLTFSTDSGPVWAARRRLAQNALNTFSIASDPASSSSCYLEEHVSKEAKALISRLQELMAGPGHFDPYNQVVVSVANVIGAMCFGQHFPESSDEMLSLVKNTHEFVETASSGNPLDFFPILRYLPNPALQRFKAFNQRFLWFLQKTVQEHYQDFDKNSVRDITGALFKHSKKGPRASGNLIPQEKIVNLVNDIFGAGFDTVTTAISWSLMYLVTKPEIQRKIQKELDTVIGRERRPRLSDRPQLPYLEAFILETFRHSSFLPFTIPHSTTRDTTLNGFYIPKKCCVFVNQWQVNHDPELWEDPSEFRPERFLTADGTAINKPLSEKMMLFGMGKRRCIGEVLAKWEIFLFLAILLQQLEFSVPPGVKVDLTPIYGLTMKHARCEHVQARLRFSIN
Lysosomal acid glucosylceramidase (Homo sapiens), sequence (P04062 whole entry, looked up): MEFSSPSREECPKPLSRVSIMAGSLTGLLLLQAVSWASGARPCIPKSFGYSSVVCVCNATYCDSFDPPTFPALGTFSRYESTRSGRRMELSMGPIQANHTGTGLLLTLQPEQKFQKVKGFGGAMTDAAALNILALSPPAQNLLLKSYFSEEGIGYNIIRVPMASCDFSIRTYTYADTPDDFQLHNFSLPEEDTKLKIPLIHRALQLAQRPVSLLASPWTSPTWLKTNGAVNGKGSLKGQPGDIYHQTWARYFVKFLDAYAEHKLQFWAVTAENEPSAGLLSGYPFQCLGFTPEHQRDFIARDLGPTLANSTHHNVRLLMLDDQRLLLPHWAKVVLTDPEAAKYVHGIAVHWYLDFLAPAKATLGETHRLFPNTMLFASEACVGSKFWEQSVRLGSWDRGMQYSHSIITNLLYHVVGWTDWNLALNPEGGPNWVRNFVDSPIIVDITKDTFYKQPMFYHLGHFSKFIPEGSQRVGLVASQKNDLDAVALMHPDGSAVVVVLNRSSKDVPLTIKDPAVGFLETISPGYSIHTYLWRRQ
3',5'-cyclic-AMP phosphodiesterase 4B (Homo sapiens), sequence (Q07343 whole entry, looked up): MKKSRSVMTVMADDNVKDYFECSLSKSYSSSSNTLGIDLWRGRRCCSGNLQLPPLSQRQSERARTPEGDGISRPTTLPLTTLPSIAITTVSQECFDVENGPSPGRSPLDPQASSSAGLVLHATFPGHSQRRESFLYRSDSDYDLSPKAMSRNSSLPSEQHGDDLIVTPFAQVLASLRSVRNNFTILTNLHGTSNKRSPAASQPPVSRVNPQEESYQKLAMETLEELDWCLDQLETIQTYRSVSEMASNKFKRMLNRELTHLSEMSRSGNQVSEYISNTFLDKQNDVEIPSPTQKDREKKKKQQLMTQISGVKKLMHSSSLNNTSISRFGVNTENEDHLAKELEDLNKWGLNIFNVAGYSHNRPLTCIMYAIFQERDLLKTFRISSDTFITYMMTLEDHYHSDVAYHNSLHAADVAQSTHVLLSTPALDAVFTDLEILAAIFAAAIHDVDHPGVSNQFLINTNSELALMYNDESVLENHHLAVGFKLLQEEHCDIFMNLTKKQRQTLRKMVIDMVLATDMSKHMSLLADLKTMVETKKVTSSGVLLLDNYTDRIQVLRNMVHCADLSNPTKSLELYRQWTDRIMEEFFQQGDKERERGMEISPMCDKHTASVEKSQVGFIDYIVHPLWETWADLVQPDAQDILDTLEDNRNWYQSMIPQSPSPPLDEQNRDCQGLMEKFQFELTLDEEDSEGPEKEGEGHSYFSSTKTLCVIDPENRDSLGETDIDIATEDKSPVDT
Glucocorticoid receptor (Homo sapiens), sequence (P04150 whole entry, looked up, the tested form may be a part): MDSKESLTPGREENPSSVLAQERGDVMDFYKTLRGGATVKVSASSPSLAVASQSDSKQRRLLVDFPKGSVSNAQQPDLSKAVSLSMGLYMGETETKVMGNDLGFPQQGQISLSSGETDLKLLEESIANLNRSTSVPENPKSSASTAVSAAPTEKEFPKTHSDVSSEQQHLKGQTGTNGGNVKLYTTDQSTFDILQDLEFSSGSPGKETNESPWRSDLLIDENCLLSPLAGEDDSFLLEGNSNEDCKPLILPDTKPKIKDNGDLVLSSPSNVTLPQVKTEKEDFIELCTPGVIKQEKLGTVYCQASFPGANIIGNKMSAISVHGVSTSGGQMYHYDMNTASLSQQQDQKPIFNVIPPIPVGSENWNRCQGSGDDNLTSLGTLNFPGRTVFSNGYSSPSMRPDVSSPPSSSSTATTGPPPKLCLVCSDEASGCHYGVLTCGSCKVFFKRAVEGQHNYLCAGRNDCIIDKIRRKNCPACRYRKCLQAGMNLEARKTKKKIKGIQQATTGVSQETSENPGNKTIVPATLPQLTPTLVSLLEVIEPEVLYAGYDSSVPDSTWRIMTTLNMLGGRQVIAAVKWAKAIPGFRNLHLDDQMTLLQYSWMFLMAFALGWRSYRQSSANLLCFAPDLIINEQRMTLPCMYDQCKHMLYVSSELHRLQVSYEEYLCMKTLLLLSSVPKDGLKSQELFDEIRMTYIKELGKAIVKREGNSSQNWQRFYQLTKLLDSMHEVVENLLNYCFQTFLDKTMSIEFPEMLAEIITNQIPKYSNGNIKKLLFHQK

| SMILES | Potency [1] [µM] | activity change, negative = inhibition [2] [%] | Potency [3] | activity change, negative = inhibition [4] [%] | activity, negative = inhibition [5] [%] | Potency [6] [µM] | Potency [7] [µM] | Potency [8] | Potency [9] | activity change, negative = inhibition [3] |
| --- | --- | --- | --- | --- | --- | --- | --- | --- | --- | --- |
| NC(N)=Nc1ccc(-c2ccc(N=C(N)N)cc2)cc1 | > 11.4 | 1.56 | inactive | 4.39 | 0.358 | > 46 | > 9.22 | inactive | inactive |  |
| O=C(O)CCCCn1ccc(=O)[nH]c1=O | > 11.4 | 9.63 | inactive | -9.32 | 4.56 | > 46 | > 9.22 | inactive | inactive |  |
| N[C@H](CO)C(=O)NCC(=O)O (HELM PEPTIDE1{[dS].G}$$$$V2.0) | > 11.4 | -4.49 |  | 13.2 | 13.6 | > 46 | > 9.22 | inactive | inactive | 3.6% [at 2.29 µM] |
| C[N+]1(CCCC[N+]2(C)CCCCCCC2)CCCCCCC1 | > 11.4 | 0.612 |  | -24.9 | -6.69 | > 46 | > 9.22 | inactive | inactive | -10.4% [at 2.29 µM] |
| O=[N+]([O-])/C=C\c1cc2ccccc2[nH]1 | > 11.4 | -11.8 | 1.26 µM (active) | 12.4 | 23.3 | > 46 | > 9.22 | inactive | inactive |  |
| CN(CC(=O)O)Cc1oc(CO)cc(=O)c1O | > 11.4 | 6.02 | inactive | 10 | 5.1 | > 46 | > 9.22 | inactive | inactive |  |
| CCc1ncc(CO)n1Cc1cccc2ccccc12 | > 11.4 | 11.3 | inactive | 6.66 | 10.1 | > 46 | > 9.22 | inactive | inactive |  |
| Cc1ccc(S(=O)(=O)Oc2cc(N)c3c(n2)CCC3)cc1 | > 11.4 | 11.1 |  | 9.71 | -5.99 | > 46 | > 9.22 | inactive | inactive | -19.4% [at 2.29 µM] |
| O=C1Nc2ccccc2C1=Nc1cccc2ncccc12 | > 11.4 | 5.64 | 3.98 µM (active) | -3.54 | 2.41 | > 46 | > 9.22 | inactive | inactive |  |
| c1c[nH]c(CN2CCN(Cc3ncc[nH]3)CC2)n1 | > 11.4 | 4.41 | inactive | -12.2 | -5.33 | > 46 | > 9.22 | inactive | inactive |  |
| C[C@H]1O[C@@H](CC(=O)O)Cc2c1c(O)c1c(O)cc(-c3cc(=O)c4c(=O)c5c(c(=O)c=4c3=O)C[C@H](CC(=O)O)O[C@@H]5C)c(O)c1c2O | > 11.4 | 13 |  | 9.83 | -5.2 | > 46 | > 9.22 | inactive | inactive | -29.1% [at 2.29 µM] |
| ClC(Cl)(Cl)C(N1CCN(c2ccccc2)CC1)N1CCN(c2ccccc2)CC1 | > 11.4 | -0.388 |  | -2.17 | -6.12 | > 46 | > 9.22 | inactive | inactive | -14.9% [at 2.29 µM] |
| c1ccc([C@H](CCN2CCCC2)c2ccccn2)cc1 | > 11.4 | -0.626 | inactive | -26.3 | 0.606 | > 46 | > 9.22 | inactive | inactive |  |
| O=NN(Cc1ccc(Cl)cc1)[C@@H](C(=O)O)c1ccccc1 | > 11.4 | 15.1 | 5.01 µM (active) | -4.59 | 0.591 | > 46 | > 9.22 | inactive | inactive |  |
| CC12CC[C@@H]3c4ccc(OP(=O)(O)O)cc4CCC3C1CCC2=O (some centres not stated) | > 11.4 | 2.65 |  | 10.4 | -5.93 | > 46 | > 9.22 | inactive | inactive | -13.4% [at 2.29 µM] |
| NCS(=O)(=O)O | > 11.4 | -4.59 |  | 2.65 | -0.0948 | > 46 | > 9.22 | inactive | inactive | -5.6% [at 2.29 µM] |
| Cn1c(=O)c2[nH]c(/N=N\N3CCN(CCO)CC3)nc2n(C)c1=O | > 11.4 | 6.96 |  | 7.64 | 11.6 | > 46 | > 9.22 | inactive | inactive | -14.7% [at 2.29 µM] |
| NC(N)=N/N=C\c1ccc(C2CCNCC2)cc1 | > 11.4 | 7.39 |  | -11.8 | 0.317 | > 46 | > 9.22 | inactive | inactive | -12% [at 2.29 µM] |
| N=C(N)SCCc1ccncc1 | > 11.4 | 3.09 |  | -0.295 | 3.81 | > 46 | > 9.22 | inactive | inactive | -17.8% [at 2.29 µM] |
| COc1ccc(-c2nc(N)c3ncn([C@H]4O[C@@H](CO)[C@@H](O)[C@@H]4O)c3n2)cc1 | > 11.4 | -12.4 |  | 0.656 | 3.98 | > 46 | > 9.22 | inactive | inactive | -13% [at 2.29 µM] |
| Cn1c(=O)c2[nH]c(CS(=O)(=O)Cc3nc4c([nH]3)c(=O)n(C)c(=O)n4C)nc2n(C)c1=O | > 11.4 | -5.52 |  | -4.99 | -2.96 | > 46 | > 9.22 | inactive | inactive | -21.1% [at 2.29 µM] |
| O=C(O)CNCCc1ccccc1 | > 11.4 | 7.75 | inactive | -3.02 | 4.05 | > 46 | > 9.22 | inactive | inactive |  |
| CCON=C1C(C)(C)C(C)(C)C(C)(C)C1(C)C | > 11.4 | 1.12 | inactive | 6.28 | -3.9 | > 46 | > 9.22 | inactive | inactive |  |
| COc1nc(N)nc2c1ncn2[C@@H]1C[C@H](O)[C@@H](CO)O1 | > 11.4 | 5.07 | inactive | 4.99 | 11.5 | > 46 | > 9.22 | inactive | inactive |  |
| CN(C)CCCn1c2ccccc2c2cnccc21 | > 11.4 | 1.6 |  | 2.32 | 13.9 | > 46 | > 9.22 | inactive | inactive | -20% [at 2.29 µM] |
| Fc1cccc(CSc2ncnc3c2ncn3[C@H]2CCCS2)c1 | > 11.4 | -5.08 | 0.501 µM (active) | -2.58 | 3.04 | > 46 | > 9.22 | inactive | inactive |  |
| CC1CCC(O)([C@](C)(C(=O)O)c2ccccc2)CC1 (some centres not stated) | > 11.4 | -5.12 | inactive | -26.7 | -1.34 | > 46 | > 9.22 | inactive | inactive |  |
| c1ccc2cc(-c3cc(-c4cc(-c5ccc6ccccc6c5)on4)no3)ccc2c1 | > 11.4 | 2.52 | 1.58 µM (active) | 1.2 | 1.33 | > 46 | > 9.22 | inactive | inactive |  |
